# Measurements: PubChem BioAssay AID1347147 (National Center for Advancing Translational Sciences (NCATS), 2019)
# Results filed as inconclusive are left out. Unmarked numbers belong to inactive results. Active and inactive are the calls of the source. Calls follow the shape of the dose curve; as a rule, active = well fitted inhibition curve with a large enough effect; inconclusive = small, poorly fitted or top-dose-only effect; inactive = no such curve, though single readings can be large or run the other way.
# Target: N-terminal Xaa-Pro-Lys N-methyltransferase 1 (Homo sapiens) (UniProt Q9BV86)
# Sequence (Q9BV86 whole entry, looked up): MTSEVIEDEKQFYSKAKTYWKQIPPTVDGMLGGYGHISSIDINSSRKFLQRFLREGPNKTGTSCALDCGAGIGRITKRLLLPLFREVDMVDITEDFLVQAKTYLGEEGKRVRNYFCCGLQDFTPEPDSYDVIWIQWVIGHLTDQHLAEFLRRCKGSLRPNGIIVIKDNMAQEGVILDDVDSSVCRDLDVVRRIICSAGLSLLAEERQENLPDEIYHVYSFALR
# Assay: qHTS Assay for Inhibitors of N-terminal methyltransferase 1 (NTMT1): MTaseGlo Confirmatory Screen, Round 2
# Conditions: NTMT1 enzyme, MTase-Glo SAH luminescence; series mostly up to 57.4 µM; activity change, negative = inhibition: at the top concentration
# Method in brief: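 Luminescent MTase-Glo readout of SAH formed in 30 min at RT by 125 nM NTMT1, 100 µM SAM and 1 µM SPKRIA substrate, after ~15 min compound preincubation. Percent inhibition versus no-enzyme and DMSO controls was Hill-fitted.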
# 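For activity change, negative = inhibition in this document: plate controls were DMSO for no effect and no enzyme control for full effect.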
# Potency is read from the fitted curve at half-maximal effect.
Compound,"activity change, negative = inhibition [%]",Potency
CCN(CC)C(C)CN1c2ccccc2Sc2ccccc21 (stereo unspecified),-6.93,
COc1cc2c(NC3CCN(C(C)C)CC3)nc(N3CCC(F)(F)CC3)nc2cc1OCCCN1CCCCC1,-11.7,
CCn1nc(C(=O)O)c(=O)c2cc3c(cc21)OCO3,0.226,
O=C(N[C@@H](Cc1ccccc1)C(=O)CCl)OCc1ccccc1,-11,
NS(=O)(=O)c1cccc2c1c([N+](=O)[O-])cc1nc(O)c(O)nc12,-14.9,
COc1cccc(OC)c1OCCNCC1CSc2ccccc2O1 (stereo unspecified),-12,
CC(C)=CCNc1ncnc2c1ncn2[C@@H]1O[C@H](CO)[C@@H](O)[C@H]1O,382,
OCC1OC(n2cnc3c(NCc4ccco4)ncnc32)C(O)C1O (stereo unspecified),153,
O=c1ccc2ccc(O)c(O)c2o1,-5.42,
N#C/C(=C\c1ccc(O)c(O)c1)C(=O)NCCCNC(=O)/C(C#N)=C/c1ccc(O)c(O)c1,,7.94 µM (active)
C[C@](Cc1ccc(O)c(O)c1)(NN)C(=O)O,-4.63,
Cc1cc(C)c(/C=C2\C(=O)Nc3ccccc32)[nH]1,-5.43,
NC[C@@H]1O[C@H](c2ccccc2)Cc2c1ccc(O)c2O,-10.2,
Nc1nc2ccc(Cl)cc2c2nc(-c3ccco3)nn12,1.12,
O=C1Cc2c([nH]c3ccc(Br)cc23)-c2ccccc2N1,6.63,
Nc1ccnc2c1ncn2[C@@H]1O[C@H](CO)[C@@H](O)[C@H]1O,,10 µM (active)
Nc1c(S(=O)(=O)O)cc(Nc2ccc(Nc3nc(Cl)nc(Nc4ccc(S(=O)(=O)O)cc4)n3)c(S(=O)(=O)O)c2)c2c1C(=O)c1ccccc1C2=O,,31.6 µM (active)
Oc1cc(O)c2c(c1)O[C@H](c1ccc(O)c(O)c1)[C@@H](O)C2,0.317,
CN(C)CCCN1c2ccccc2Sc2ccc(Cl)cc21,-9.4,
CC[C@H](C)n1cc(C)c2c(C(=O)NCc3c(C)cc(C)[nH]c3=O)cc(-c3ccc(N4CCNCC4)nc3)cc21,-3.32,
CCC(=O)c1ccc2c(c1)N(CCCN(C)C)c1ccccc1S2,-9.82,
